# According to the supplement of paper PMC3334620:
# Whole data set: some 33,000 sequences, median “E-score (-0.5 to 0.5)” near -0.041, cut for the highest 2% near 0.37. This excerpt belongs to a sample that is enriched for the highest values.
# Target: T1, Ecm22 (UniProt Q05958)
# T1 sequence: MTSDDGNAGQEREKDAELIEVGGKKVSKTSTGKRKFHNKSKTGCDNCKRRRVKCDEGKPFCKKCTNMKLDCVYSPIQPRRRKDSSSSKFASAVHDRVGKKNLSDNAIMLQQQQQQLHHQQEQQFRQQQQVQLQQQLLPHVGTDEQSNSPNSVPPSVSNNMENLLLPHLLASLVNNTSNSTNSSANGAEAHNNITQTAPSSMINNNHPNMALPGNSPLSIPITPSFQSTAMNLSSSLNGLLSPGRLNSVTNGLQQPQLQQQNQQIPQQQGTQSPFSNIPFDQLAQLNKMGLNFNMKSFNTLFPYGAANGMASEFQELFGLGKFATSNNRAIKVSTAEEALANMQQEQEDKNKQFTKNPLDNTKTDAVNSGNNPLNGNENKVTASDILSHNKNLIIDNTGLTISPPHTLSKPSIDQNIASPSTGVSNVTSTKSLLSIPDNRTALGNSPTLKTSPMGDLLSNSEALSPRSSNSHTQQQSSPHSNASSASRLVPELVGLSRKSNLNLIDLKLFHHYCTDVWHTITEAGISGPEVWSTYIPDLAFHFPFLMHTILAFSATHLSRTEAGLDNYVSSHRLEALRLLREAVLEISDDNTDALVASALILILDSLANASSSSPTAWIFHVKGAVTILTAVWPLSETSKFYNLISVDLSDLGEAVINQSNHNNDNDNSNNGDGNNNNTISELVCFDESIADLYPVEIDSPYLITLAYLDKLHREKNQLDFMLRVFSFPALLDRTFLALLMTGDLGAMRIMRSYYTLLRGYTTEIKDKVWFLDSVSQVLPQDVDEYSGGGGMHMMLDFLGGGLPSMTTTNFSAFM
# Assay: PBM E-score (8-mer binding enrichment) (E-score (-0.5 to 0.5)); higher = stronger / more preferred TF binding
# Details: protein concentration: 200 nM; construct: GST-full length
# Description: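 Universal 'all 10-mer' protein binding microarrays (Agilent AMADID 015681) probed with GST-tagged S. cerevisiae TFs (full-length or DBD) made by in vitro transcription/translation (PURExpress), about 100-200 nM. Bound TF was detected with fluorescent anti-GST. Each ungapped 8-mer (which stands for itself and its reverse complement) is scored by the PBM enrichment score (E-score), a modified Wilcoxon-Mann-Whitney statistic from -0.5 to +0.5, computed with the Universal PBM Analysis Suite. Scale: above 0.35 generally sequence-specific binding.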
row,Sequence,PBM E-score
1,GATTTCCA,-0.146
2,CCACTGCC,-0.0201
3,AGTTTACA,-0.0418
4,GACGAAGC,0.0937
5,CGTACCGA,0.447
6,GCTCGTCA,0.0115
7,ATTTGCGG,0.0753
8,CCTATACA,-0.00901
9,ACAGTAAT,-0.0196
10,AATTGCTA,-0.0544
11,ACGACCGA,0.394
12,GAACGAAA,0.43
13,AAAGGAGT,-0.131
14,GGCGTATA,0.359
15,CATACGGG,0.36
16,AATGGGCA,-0.0348
17,CATCGTAG,0.261
18,AGAAACGC,-0.0375
19,GACTTAGC,-0.147
20,AAACCACT,-0.153
21,AAACGCAT,0.0604
22,ATCGTTTC,0.365
23,CGCGGTAA,0.191
24,TGAACGCA,0.0733
25,AAACGATA,0.435

row,Sequence,PBM E-score
1,CCCTACGG,-0.215
2,GGTAACAC,-0.135
3,AACGTATA,0.411
4,AACGAACG,0.437
5,GCGTACAA,0.243
6,ATACGTGA,0.171
7,AACCGAGA,0.312
8,ATGACGGC,-0.236
9,CGTAGCGA,0.382
10,GAAACGCC,0.0403
11,GAATCGTC,0.14
12,TCGACAAA,0.178
13,AAGAACGA,0.453
14,CCGGAACG,0.445
15,GAATCGTA,0.38
16,CCTCGCTC,0.372
17,GCGTCGCA,0.23
18,CATGCAAC,0.0872
19,GCCCGTGA,-0.115
20,ACCGTTCG,0.229
21,CATGCGGG,-0.05
22,ACTTTGGG,-0.263
23,CGCCTTTC,0.0685
24,CACGAAAA,0.153
25,CCCTCAAA,-0.157

row,Sequence,PBM E-score
1,CACGTACG,0.338
2,GGTACGCA,0.263
3,AGAGTCAG,-0.111
4,CGTAATAA,0.247
5,GATTCGCA,0.227
6,AAAACTCG,0.182
7,ACGAAATA,0.381
8,ACTTTACA,-0.00715
9,CGTAACGA,0.338
10,GGAAAATA,0.0993
11,ACTCCAAC,-0.175
12,CAGTACGC,0.06
13,CGAAGCAG,0.147
14,ACTACGAC,0.329
15,GCCTCGCA,0.205
16,CGGGACAC,-0.0319
17,AAACGACG,0.465
18,TAAGGATA,0.00857
19,TAAGTGCA,0.0499
20,AACATCGT,0.264
21,CAGAGTCA,-0.226
22,AAACTGAC,0.00573
23,AGTACGAT,0.407
24,GGTACACC,0.0576
25,TCGAACCA,-0.029

row,Sequence,PBM E-score
1,TCTCCTAA,-0.203
2,TCGAGAAA,0.0202
3,ATGACGGG,-0.125
4,AAAAATGA,-0.0643
5,TCCTACGA,0.26
6,GGTTACCA,0.0711
7,CCATCTCG,0.105
8,CGTACTAG,0.342
9,ATAATTAT,0.311
10,GCCGTTTA,0.421
11,CGTCGTCC,-0.054
12,ATACGGAC,0.362
13,CGGCGCAG,-0.0964
14,ACCGGACA,-0.108
15,CGGTCGTA,0.464
16,CAGATGGA,0.0554
17,ATTATACA,0.0593
18,CTGTCCCA,-0.11
19,TGGCACCA,-0.213
20,AATCGCCC,-0.0815
21,GTTAACGA,0.408
22,ACCGGATG,0.0481
23,AGAACCCA,-0.131
24,CATATACG,0.445
25,ACGAGCTA,0.39

row,Sequence,PBM E-score
1,GATACTTA,-0.131
2,ACTACGAT,0.182
3,TAAACGAA,0.488
4,AAGACGGG,-0.114
5,ATAAACGC,0.192
6,ACGCGAGA,0.281
7,ATTGAGGA,-0.0867
8,AGCGATTC,0.12
9,AACGACCT,0.385
10,AACATACT,0.0945
11,AACGTATT,0.229
12,CCTAACAC,0.0728
13,GATACGGA,0.285
14,AAGCTTGT,0.0175
15,ACGAGACT,0.348
16,AAGACGTC,0.00719
17,CGTACGAG,0.473
18,AACGATCT,0.381
19,GTACGGGA,0.419
20,GGCAGGGA,-0.148
21,AATATACG,0.461
22,AACGGTAA,0.267
23,AAATTCTG,-0.0343
24,CTACGAAA,0.302
25,GAACGATC,0.432

row,Sequence,PBM E-score
1,ACAGCCCT,-0.279
2,ACGGGTTA,0.217
3,CACGTAGC,-0.026
4,CAAGGGTA,-0.0852
5,AATTCTAT,-0.104
6,CCGCTGAA,-0.00985
7,GAAAAGAA,0.0308
8,AGCGTATG,0.136
9,GGATACCA,-0.0853
10,ACACGACG,0.251
11,CCGTACCA,0.423
12,CCATACGG,0.345
13,GTCTGGTA,0.00642
14,GATCCCGC,0.0461
15,CTTTTATC,-0.0345
16,GCTACGAA,0.429
17,CGATACGC,0.2
18,ATGAGAAT,-0.0978
19,ACGTTATG,0.163
20,CAGGACCG,-0.0291
21,GACCCGTA,0.24
22,CGAAACCA,0.28
23,CGTCGTAC,0.486
24,CGTGGACC,-0.108
25,TGTATACA,0.0967

row,Sequence,PBM E-score
1,ACGTATCG,0.192
2,CCAACTTA,-0.115
3,GCGAACAA,0.148
4,CACGTTTC,-0.0133
5,AACGAATC,0.387
6,CTACGGAC,-0.07
7,ACGAGAGT,0.328
8,ACATCGTC,0.0184
9,CGTACCAG,0.397
10,AATCGTGC,0.221
11,CGTTGTGC,0.116
12,CCCCGCCA,0.0635
13,AGTACGGC,0.339
14,AACGAGTA,0.433
15,AAATCTCT,-0.0179
16,GACCCTCC,0.00379
17,GGTACTAA,0.0853
18,ACGAACGG,0.392
19,GAGAACGC,0.117
20,CATCGTTA,0.259
21,GCATCGAA,0.0551
22,TGTGTAAA,-0.0334
